In assay [1] the target is Estrogen receptor beta (Homo sapiens) (UniProt Q92731). Put plainly: qHTS assay to identify small molecule agonists of the estrogen receptor beta (ER-beta) signaling pathway (AID 1259377; active = well fitted activation curve with a large enough effect in the signal ratio in the repeat runs, not every such curve was filed as active; the % refers to the signal ratio). Summed up: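 HEK293T ER-beta-UAS-bla; 2% charcoal-stripped FBS; cells pre-incubated 6 hr, compound 16 hr, 37C/5% CO2; LiveBLAzer B/G FRET substrate 2 h RT; fluorescence intensity read.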

Assay [2] has the same target. Put plainly: qHTS assay to identify small molecule antagonists of the estrogen receptor beta (ER-beta) signaling pathway (AID 1259378; active = well fitted inhibition curve with a large enough effect in the signal ratio in the repeat runs, not every such curve was filed as active; the % refers to the signal ratio; also: potency is read from the fitted curve at half-maximal effect). The procedure, abridged: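 Antagonist mode: compounds added to beta-lactamase reporter HEK293T ER-beta-UAS cells stimulated with E2 (1nM final), 16 hr at 37C. LiveBLAzer B/G FRET substrate, 2 hours room temperature, fluorescence read-out.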
(Quantitative high-throughput screening tests each substance at several concentrations.)

Assay [3] deals with Androgen receptor (Homo sapiens) (UniProt P10275). Put plainly: qHTS assay to identify small molecule agonists of the androgen receptor (AR) signaling pathway in the presence of an antagonist (AID 1259381; calls by dose curve; also: nearly all actives have a fitted effect of over 15% in size). Summed up:
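MDA-kb2 human breast carcinoma cells carrying an MMTV-luciferase reporter (AR- and GR-responsive) were treated with compounds at 15 concentrations plus 3.0uM final nilutamide for 16hr at 37C without CO2; luminescence was read after ONE-Glo addition.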

Assay [4] is described as follows: qHTS assay to identify small molecule antagonists of the estrogen receptor beta (ER-beta) signaling pathway - cell viability counter screen (AID 1259382). Also: nearly all actives have a fitted effect of over 55% in size. Also: potency is read from the fitted curve at half-maximal effect.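 As to activity change, negative = cytotoxicity: HEK293T cells carrying ER-beta-UAS-bla reporter stimulated with estradiol; series mostly up to about 92 µM.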 Summed up:
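ER-beta-UAS-bla HEK293T cells (2,000/well, 2% charcoal-stripped FBS) were pre-incubated 6 hr at 37C, then given compound plus 1nM final 17-beta-estradiol for 16 hr. Viability was read in the same wells by CellTiter-Glo luminescence after 30 min at room temperature.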

Assay [5] has as its target Estrogen receptor (Homo sapiens) (UniProt P03372). Put plainly: qHTS assay to identify small molecule agonists of the estrogen receptor alpha (ER-alpha) signaling pathway in the presence of an antagonist (AID 1259383; calls by dose curve; also: top concentration of the series differs between compounds; nearly all actives have a fitted effect of over 15% in size). Summed up: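 VM7Luc4E2 cells (endogenous full-length ER-alpha, 4×ERE-luciferase) were precultured 5 days in phenol red-free medium with 10% charcoal-stripped FBS, given 10.0nM ICI-182,780 (final), then treated with compounds at 15 concentrations for 22hr at 37C; luminescence read with ONE-Glo.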

Assay [6] can be described thus: qHTS assay to identify small molecule agonists or antagonists of the thyroid stimulating hormone receptor (TSHR) signaling pathway - wild type cell line counter screen (AID 1259384; calls by dose curve). Summed up:
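Counter screen in untransfected Hek293: compounds (15-point titration, triplicate) plus phosphodiesterase inhibitor Ro20-1724 added after 18 h plating; 30 min RT. Intracellular cAMP via competitive d2/cryptate immunoassay, 1 h incubation.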

The target of assay [7] is Thyrotropin receptor (Homo sapiens) (UniProt P16473). Put plainly: qHTS assay to identify small molecule antagonists of the thyroid stimulating hormone receptor (TSHR) signaling pathway (AID 1259385; calls by dose curve; also: nearly all actives have a fitted effect of over 20% in size). The procedure, abridged: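 Antagonist mode: compound-treated TSHR-expressing HEK293 cells were stimulated with 1.5 ng/mL TSH (final) in presence of Ro20-1724 for 30 min at RT. HTRF cAMP detection after 1 h; each compound tested at 15 concentrations, triplicate.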

The nature of assay [8]: qHTS assay to identify small molecule agonists of the estrogen receptor alpha (ER-alpha) signaling pathway in the presence of an antagonist - cell viability counter screen (AID 1259386).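 Also: series mostly up to about 92 µM; cells exposed to compounds for 22 h at 37 °C before the viability read; nearly all actives have a fitted effect of over 30% in size.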 The procedure, abridged:
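VM7Luc4E2 cells (endogenous full-length ER-alpha, 4×ERE-luciferase) were held 5 days in phenol red-free medium with 10% charcoal-stripped FBS, plated, then given 10.0nM ICI-182,780 and compounds at 15 concentrations for 22hr at 37C; viability read by CellTiter-Fluor fluorescence.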

The target of assay [9] is Progesterone receptor (Homo sapiens) (UniProt P06401). The experiment in a line: qHTS assay to identify small molecule agonists of the progesterone receptor (PR) signaling pathway (AID 1346784; calls by dose curve; also: nearly all actives have a fitted effect of over 30% in size). Summed up: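 Beta-lactamase reporter read-out: after 16 hr compound treatment at 37C and a further 2 hr at room temperature with LiveBLAzer B/G FRET substrate, fluorescence was measured in PR-UAS-bla HEK 293T cells grown in 2% charcoal-stripped serum.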

The target is the same in assay [10]. The experiment in a line: qHTS assay to identify small molecule antagonists of the progesterone receptor (PR) signaling pathway (AID 1346795; active = well fitted inhibition curve with a large enough effect in the signal ratio in the repeat runs, not every such curve was filed as active; the % refers to the signal ratio). Summed up:
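Read-out is fluorescence from the LiveBLAzer B/G FRET substrate, cleaved by a UAS-controlled beta-lactamase in PR-UAS-bla HEK293T cells after 16 hr exposure to compound plus 1 nM promegestone (final), followed by 2 hr at room temperature.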

A short description of assay [11]: qHTS assay to identify small molecule antagonists of the progesterone receptor (PR) signaling pathway - cell viability counter screen (AID 1346798). Also: nearly all actives have a fitted effect of over 50% in size. Also: potency is read from the fitted curve at half-maximal effect. As to activity change, negative = cytotoxicity: series mostly up to about 92 µM. Summed up: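 HEK293T PR-UAS-bla, 2% charcoal-stripped FBS; 4 hr pre-plate; cpd + R5020, 16 h 37C; LiveBLAzer read first; then CellTiter-Glo 30 min RT, luminescence.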
A short description of assay [12]: qHTS assay to identify small molecule antagonists of the TGF-beta/Smad signaling pathway - cell viability counter screen (AID 1346824). Also: nearly all actives have a fitted effect of over 50% in size. Summed up: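 Cytotoxicity counter-screen run in the same wells as the beta-lactamase Smad reporter read: CellTiter-Glo luminescence after 30 min at room temperature. HEK 293T SBE-bla cells had 5 hr compound exposure at 37 C with TGF-beta1 (0.25 ng/mL stock).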

Assay [13] in a line: qHTS assay to identify small molecule agonists of the TGF-beta/Smad signaling pathway - cell viability counter screen (AID 1346829). Also: top concentration of the series differs between compounds; nearly all actives have a fitted effect of over 45% in size. Summed up:
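Luminescence from CellTiter-Glo, read after a 30 min room-temperature incubation, gives cell viability of SBE-bla HEK 293T cells treated 5 hr with compounds at 37 C.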

A short description of assay [14]: qHTS assay to identify small molecule agonists of the TGF-beta/Smad signaling pathway (AID 1346859; active = well fitted activation curve with a large enough effect in the signal ratio in the repeat runs, not every such curve was filed as active; the % refers to the signal ratio; also: series mostly up to about 77 µM). Summed up: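 SBE-bla HEK 293T, 4,000 cells/well, plated o/n; cpd in DMSO, 5 hr, 37 C/5% CO2; B/G FRET substrate 2 hr RT; ex 405, em 460/530 nm.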
Assay [15] in a line: Human pregnane X receptor (PXR) small molecule agonists, qHTS cell viability counter screen (AID 1346977). Also: nearly all actives have a fitted effect of over 50% in size. Also: potency is read from the fitted curve at half-maximal effect. The procedure, abridged: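 PXR-Luc HepG2, 2,000 cells/well, 5% charcoal-stripped FBS; 5hr settle; cpd 24hr, 37C/5% CO2; CellTiter-Fluor at 23hr, read 1hr later (fluorescence).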
Assay [16] can be described thus: qHTS assay to identify small molecule agonists of the estrogen receptor beta (ER-beta) signaling pathway - cell viability counter screen (AID 1259380). Also: nearly all actives have a fitted effect of over 30% in size. Also: potency is read from the fitted curve at half-maximal effect. The procedure, abridged: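 ER-beta-UAS-bla HEK293T cells in medium with 2% charcoal-stripped FBS were preincubated 6 hr at 37C, dosed with compound in DMSO for 16 hr, then after the bla read, CellTiter-Glo was added for 30 min at room temperature; luminescence recorded.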

Assay [17] in a line: qHTS assay to identify small molecule agonists of the progesterone receptor (PR) signaling pathway - cell viability counter screen (AID 1346799; calls by dose curve; also: nearly all actives have a fitted effect of over 45% in size; also: potency is read from the fitted curve at half-maximal effect). The procedure, abridged: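 Luminescence from CellTiter-Glo, added after the beta-lactamase FRET read in the same wells, gave cytotoxicity in PR-UAS-bla HEK293T cells treated with compounds for 16 hr at 37C.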
In assay [18] the target is Thyrotropin-releasing hormone receptor (Homo sapiens) (UniProt P34981). Put plainly: qHTS assay to identify small molecule antagonists of the thyrotropin-releasing hormone receptor (TRHR) signaling pathway (AID 1346877; active = well fitted inhibition curve with a large enough effect in the repeat runs, not every such curve was filed as active; also: series mostly up to about 51 µM). Summed up:
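TRHR-expressing HEK293 cells were seeded, cultured 18 h at 37 °C, then loaded with calcium dye for 2 h. Compounds were pre-incubated 5 min at room temperature before 1 nM TRH (final) was added, and kinetic fluorescence was recorded for 3 min.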

For assay [19] the target is unchanged. The experiment in a line: qHTS assay to identify small molecule agonists of the thyrotropin-releasing hormone receptor (TRHR) signaling pathway (AID 1346891; calls by dose curve; also: series mostly up to about 58 µM). Summed up:
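Intracellular calcium rise, read as fluorescence every second for 3 min, served as the agonist signal in dye-loaded HEK293 cells expressing TRHR; each compound ran at 15 concentrations in triplicate.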

Assay [20] in a line: qHTS assay to identify small molecule agonists of the androgen receptor (AR) signaling pathway in the presence of an antagonist - cell viability counter screen (AID 1259379). Also: series mostly up to about 92 µM; nearly all actives have a fitted effect of over 25% in size. Summed up:
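MDA-kb2 human breast carcinoma cells (stable MMTV-luciferase, AR/GR responsive) were seeded 3,000 cells/well, pre-incubated 5 hr at 37C without CO2, then given 3.0uM nilutamide and compounds at 15 concentrations for 16 hr. Viability was read by CellTiter-Fluor fluorescence.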

Molecules are shown by their SMILES. Values without a mark were called inactive. Inconclusive results are not listed. Activity calls are given as the source filed them. Unless noted, calls follow the shape of the dose curve; as a rule, active = well fitted curve in the direction sought with a large enough effect in the repeat runs; inconclusive = weak or mixed curves; inactive = no such curve, though single readings can be large; an effect the other way counts as inactive or inconclusive.
% is scaled to controls: 0 for no effect and ±100 for the full control effect.

Sequence of Estrogen receptor beta (Homo sapiens) (Q92731 whole entry, looked up): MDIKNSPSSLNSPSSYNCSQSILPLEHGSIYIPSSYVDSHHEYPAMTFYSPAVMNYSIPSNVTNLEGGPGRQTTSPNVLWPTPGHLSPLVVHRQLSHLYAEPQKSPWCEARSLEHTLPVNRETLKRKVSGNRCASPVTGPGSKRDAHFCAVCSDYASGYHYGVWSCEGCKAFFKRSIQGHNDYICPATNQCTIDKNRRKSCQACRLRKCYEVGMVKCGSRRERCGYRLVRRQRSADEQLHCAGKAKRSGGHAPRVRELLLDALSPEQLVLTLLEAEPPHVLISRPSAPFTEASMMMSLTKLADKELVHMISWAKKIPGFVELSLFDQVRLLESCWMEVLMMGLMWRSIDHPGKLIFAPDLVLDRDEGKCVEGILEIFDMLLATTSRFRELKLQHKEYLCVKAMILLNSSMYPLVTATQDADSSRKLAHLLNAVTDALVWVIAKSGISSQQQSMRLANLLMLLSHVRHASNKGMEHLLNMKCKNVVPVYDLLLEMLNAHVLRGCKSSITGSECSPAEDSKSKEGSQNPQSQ
Sequence of Progesterone receptor (Homo sapiens) (P06401 whole entry, looked up): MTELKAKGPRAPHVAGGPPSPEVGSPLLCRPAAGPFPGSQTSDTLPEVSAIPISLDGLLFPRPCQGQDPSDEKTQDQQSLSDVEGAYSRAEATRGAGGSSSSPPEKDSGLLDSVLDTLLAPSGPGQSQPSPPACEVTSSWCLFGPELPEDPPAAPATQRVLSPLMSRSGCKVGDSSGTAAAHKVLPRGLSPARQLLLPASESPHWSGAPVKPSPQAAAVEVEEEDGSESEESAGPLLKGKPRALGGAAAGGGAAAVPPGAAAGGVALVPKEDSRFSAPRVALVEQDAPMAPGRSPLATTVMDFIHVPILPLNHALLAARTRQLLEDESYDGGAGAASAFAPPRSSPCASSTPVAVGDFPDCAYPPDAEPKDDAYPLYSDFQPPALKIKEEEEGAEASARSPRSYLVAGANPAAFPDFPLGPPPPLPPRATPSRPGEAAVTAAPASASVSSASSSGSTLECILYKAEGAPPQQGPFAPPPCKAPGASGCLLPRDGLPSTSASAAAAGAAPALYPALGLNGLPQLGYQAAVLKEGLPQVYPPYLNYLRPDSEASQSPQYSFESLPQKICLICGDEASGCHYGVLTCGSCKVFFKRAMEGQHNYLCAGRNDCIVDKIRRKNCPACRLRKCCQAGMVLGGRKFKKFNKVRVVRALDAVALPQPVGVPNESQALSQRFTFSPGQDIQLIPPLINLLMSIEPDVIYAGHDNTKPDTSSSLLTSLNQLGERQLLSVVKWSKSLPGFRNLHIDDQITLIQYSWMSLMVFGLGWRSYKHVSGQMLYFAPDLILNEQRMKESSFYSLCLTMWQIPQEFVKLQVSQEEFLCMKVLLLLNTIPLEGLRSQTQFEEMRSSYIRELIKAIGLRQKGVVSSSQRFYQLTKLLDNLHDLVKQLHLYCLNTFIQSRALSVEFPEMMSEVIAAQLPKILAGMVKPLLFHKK
Sequence of Thyrotropin receptor (Homo sapiens) (P16473 whole entry, looked up): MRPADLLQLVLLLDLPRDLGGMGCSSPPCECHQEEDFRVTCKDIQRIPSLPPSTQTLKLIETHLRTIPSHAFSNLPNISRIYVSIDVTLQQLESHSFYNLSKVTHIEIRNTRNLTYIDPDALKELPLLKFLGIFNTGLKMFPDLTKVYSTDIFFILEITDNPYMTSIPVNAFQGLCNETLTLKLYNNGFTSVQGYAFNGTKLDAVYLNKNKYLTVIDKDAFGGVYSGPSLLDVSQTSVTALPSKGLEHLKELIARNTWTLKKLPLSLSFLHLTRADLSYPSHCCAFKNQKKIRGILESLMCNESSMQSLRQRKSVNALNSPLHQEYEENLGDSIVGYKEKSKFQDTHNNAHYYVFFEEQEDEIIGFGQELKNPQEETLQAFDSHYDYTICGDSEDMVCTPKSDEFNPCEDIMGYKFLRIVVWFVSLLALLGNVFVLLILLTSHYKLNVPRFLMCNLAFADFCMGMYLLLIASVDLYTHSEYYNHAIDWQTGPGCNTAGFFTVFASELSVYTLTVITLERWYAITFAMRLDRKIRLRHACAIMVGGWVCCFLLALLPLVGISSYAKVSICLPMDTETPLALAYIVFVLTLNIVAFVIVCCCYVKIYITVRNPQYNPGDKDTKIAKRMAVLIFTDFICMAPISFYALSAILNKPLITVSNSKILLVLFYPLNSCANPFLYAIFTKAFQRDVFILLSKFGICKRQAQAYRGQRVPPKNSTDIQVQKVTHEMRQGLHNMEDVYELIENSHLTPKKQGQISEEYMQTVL
Sequence of Thyrotropin-releasing hormone receptor (Homo sapiens) (P34981 whole entry, looked up): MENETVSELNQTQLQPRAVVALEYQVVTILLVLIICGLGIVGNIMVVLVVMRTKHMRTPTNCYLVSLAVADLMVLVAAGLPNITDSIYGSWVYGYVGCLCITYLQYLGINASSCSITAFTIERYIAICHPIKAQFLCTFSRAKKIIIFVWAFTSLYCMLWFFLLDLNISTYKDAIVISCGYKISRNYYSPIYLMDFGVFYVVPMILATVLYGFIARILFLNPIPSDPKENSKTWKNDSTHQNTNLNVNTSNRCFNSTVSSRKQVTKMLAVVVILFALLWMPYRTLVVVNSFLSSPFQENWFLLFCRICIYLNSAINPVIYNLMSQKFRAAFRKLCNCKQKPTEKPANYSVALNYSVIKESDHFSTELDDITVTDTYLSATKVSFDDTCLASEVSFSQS
Sequence of Estrogen receptor (Homo sapiens) (P03372 whole entry, looked up): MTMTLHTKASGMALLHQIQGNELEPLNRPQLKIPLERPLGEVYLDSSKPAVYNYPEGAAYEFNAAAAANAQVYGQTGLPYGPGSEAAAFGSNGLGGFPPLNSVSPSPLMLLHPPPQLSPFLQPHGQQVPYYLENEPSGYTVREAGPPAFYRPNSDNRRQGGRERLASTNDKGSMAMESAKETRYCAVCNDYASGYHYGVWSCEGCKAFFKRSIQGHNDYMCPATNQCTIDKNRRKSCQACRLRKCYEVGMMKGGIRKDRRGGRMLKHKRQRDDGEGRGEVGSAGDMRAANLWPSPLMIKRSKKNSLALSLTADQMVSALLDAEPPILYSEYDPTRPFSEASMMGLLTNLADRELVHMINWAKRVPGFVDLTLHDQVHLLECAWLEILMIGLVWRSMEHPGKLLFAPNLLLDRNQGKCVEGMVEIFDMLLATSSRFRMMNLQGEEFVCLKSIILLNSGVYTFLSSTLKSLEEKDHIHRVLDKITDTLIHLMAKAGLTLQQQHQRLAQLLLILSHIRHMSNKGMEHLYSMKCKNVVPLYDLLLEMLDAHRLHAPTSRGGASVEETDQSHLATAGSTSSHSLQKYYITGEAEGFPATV
Sequence of Androgen receptor (Homo sapiens) (P10275 whole entry, looked up): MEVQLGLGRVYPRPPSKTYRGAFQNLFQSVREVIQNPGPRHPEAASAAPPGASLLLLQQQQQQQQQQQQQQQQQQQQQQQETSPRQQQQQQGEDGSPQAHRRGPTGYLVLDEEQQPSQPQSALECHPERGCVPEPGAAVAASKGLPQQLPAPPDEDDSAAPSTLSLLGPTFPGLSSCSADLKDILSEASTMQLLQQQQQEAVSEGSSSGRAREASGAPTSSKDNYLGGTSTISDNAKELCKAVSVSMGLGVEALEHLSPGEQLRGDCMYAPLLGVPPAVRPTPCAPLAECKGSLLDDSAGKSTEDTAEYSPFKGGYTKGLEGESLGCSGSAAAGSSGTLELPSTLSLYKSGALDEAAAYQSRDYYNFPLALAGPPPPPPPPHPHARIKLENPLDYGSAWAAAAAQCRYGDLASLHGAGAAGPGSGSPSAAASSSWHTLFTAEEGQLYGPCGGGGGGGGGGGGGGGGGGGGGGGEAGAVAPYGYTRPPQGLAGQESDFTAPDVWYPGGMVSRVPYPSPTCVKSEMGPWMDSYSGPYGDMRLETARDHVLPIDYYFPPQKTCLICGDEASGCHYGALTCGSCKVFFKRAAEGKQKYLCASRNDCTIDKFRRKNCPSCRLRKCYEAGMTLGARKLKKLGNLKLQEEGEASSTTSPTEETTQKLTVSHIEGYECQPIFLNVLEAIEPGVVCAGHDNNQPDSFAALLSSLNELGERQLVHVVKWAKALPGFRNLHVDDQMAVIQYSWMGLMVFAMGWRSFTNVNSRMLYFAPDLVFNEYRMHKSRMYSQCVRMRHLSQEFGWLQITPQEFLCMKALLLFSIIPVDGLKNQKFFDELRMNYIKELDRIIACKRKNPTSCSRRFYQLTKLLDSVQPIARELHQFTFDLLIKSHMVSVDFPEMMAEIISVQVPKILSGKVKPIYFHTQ

As for `CC(C)Cn1cnc2c(N)nc3ccccc3c21`, the activation is 4.64% [at 19 µM] in [1]; -5.94% [at 19 µM] in assay [3]; -0.124% [at 19 µM] in assay [5]; 1.05% [at 19 µM] in assay [9]; -1.86% [at 15.8 µM] in assay [14]. In assay [2], the activity, negative = inhibition was 5.3% [at 19 µM]. Also, the activity change, negative = cytotoxicity was -2.67% [at 19 µM] in [4]; -6.27% [at 19 µM] in assay [8]; 10.2% [at 18.9 µM] in assay [11]; 6.14% [at 15.8 µM] in [13]; -9.27% [at 19 µM] in assay [15]. In assay [6], the cAMP activity change is -0.409% [at 18.9 µM]. For the same compound, the activity change, negative = inhibition in [7] was 2.37% [at 19 µM]; in [10], 5.77% [at 18.9 µM]. Also, in assay [12], the viability change, negative = cytotoxic was 1.27% [at 15.8 µM].
For `Cc1ccc(-c2ccccc2)cc1`, the Potency entry in assay [1], in assay [2], in assay [16], in [4], in assay [7] and in assay [8] was “inactive” throughout. The Potency result in assay [9], in assay [10], in assay [11], in assay [17], in assay [12] and in [13] was “inactive” throughout. The Potency result in assay [14], in [18] and in assay [15] was “inactive” throughout. The compound was called inactive in assay [6] and in assay [19].
With `Cc1cccc2cccnc12`, the Potency entry in [1], in assay [2], in assay [16], in [4], in assay [7] and in [8] was “inactive” throughout. Further, the Potency result in assay [9], in assay [10], in [11], in [17], in assay [12] and in [13] was “inactive” each time. Further, the Potency entry in [14] and in [18] was “inactive” throughout. Further, the compound was called inactive in assay [6] and in [19].
Regarding `O=[N+]([O-])c1cccc(C(F)(F)F)c1`, the Potency result in assay [1], in assay [2], in assay [4], in assay [5], in assay [7] and in [8] was “inactive” throughout. For the same compound, the Potency result in [9], in [10], in assay [11], in assay [12], in [13] and in assay [14] was “inactive” throughout. In addition, the Potency result in assay [18] and in [15] was “inactive” in each case. For the same compound, the result in assay [6] and in assay [19] was inactive.
With `COC(=O)c1ccccc1OC`, the Potency result in [1], in assay [2], in assay [20], in assay [4], in assay [5] and in [7] was “inactive” each time. For the same compound, the Potency result in assay [8], in [9], in assay [10], in [11], in assay [17] and in [12] was “inactive” in each case. In addition, the Potency entry in [13], in assay [14], in assay [18] and in [15] was “inactive” each time. The outcome in assay [6] and in [19] was inactive.
Regarding `COc1c(C)c2c(c(O)c1C/C=C(\C)CCC(=O)OCCN1CCOCC1)C(=O)OC2`, the Potency result in [1], in assay [20], in assay [5], in [7], in assay [8] and in [9] was “inactive” each time. The Potency result in assay [12], in assay [13], in assay [18] and in [15] was “inactive” each time. For the same compound, the Potency in assay [16] was 335 nM (active); in [17], 0.237 µM (active). The outcome in assay [3], in assay [6] and in assay [19] was inactive.
On to `Cc1nc(-c2ccc(Cl)cc2)oc1COC(C)(C)C(=O)O`, for which the Potency entry in [1], in [2], in assay [20], in [4], in [7] and in assay [8] was “inactive” throughout. Moreover, the Potency entry in assay [9], in assay [10], in [11], in assay [12], in assay [13] and in assay [14] was “inactive” in each case. Also, the Potency entry in assay [18] is “inactive”. Besides, the result in [6] and in assay [19] was inactive.
For `CCN(CC)C(=O)c1cc(S(=O)(=O)Cc2ccccc2)c(N2CCC(c3ccccc3)CC2)cc1N(CC)CCN(C)C`, the Potency result in assay [1], in [5], in [8] and in [18] was “inactive” throughout. Besides, the Potency is 21.4 µM (active) in assay [2]; 19.1 µM (active) in assay [4]; 19.1 µM (active) in [11]; 8.53 µM (active) in [17]; 13.5 µM (active) in [15]. For the same compound, the outcome in [6] and in assay [19] was inactive.
